Measurements reported in PubChem BioAssay (NCI).
The panel holds about 83,000 compounds, 20% with a hit somewhere; the sample as a whole holds those more often.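 Values shown are percent growth following 48 h exposure of cells in 96-well plates to a single concentration of compound; below 10 was considered active.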 Calls of active or inactive are those of the source.

What was measured:
Experiment in all cases: NCI-60 one-dose screen, 48 h (100 = growth as untreated, 0 = no growth, -100 = all killed)
Conditions in all cases: 10 µM unless noted
T-47D breast = tested on: T-47D breast
BT-549 breast = tested on: BT-549 breast
MDA-MB-435 melanoma = tested on: MDA-MB-435 melanoma
SW-620 colon = tested on: SW-620 colon
MCF7 breast = tested on: MCF7 breast
HCT-116 colon = tested on: HCT-116 colon
HCC-2998 colon = tested on: HCC-2998 colon
KM12 colon = tested on: KM12 colon

Measured: growth

O=S(=O)(NCCNc1nccc(-c2c(-c3cccc(F)c3)nc3sccn23)n1)c1ccc(Cl)cc1
inactive: T-47D breast 43.2% | BT-549 breast 71.3% | MDA-MB-435 melanoma 26.3% | SW-620 colon 59.6% | MCF7 breast 24.7% | HCT-116 colon 34% | HCC-2998 colon 83.4% | KM12 colon 47.7%

COc1cc2nc(-c3ccc(Cl)cc3)cc(OCCCN3CCCC3)c2cc1OC
inactive: T-47D breast 32% | BT-549 breast 37.3% | SW-620 colon 30.4% | MCF7 breast 48.1% | HCT-116 colon 23.4% | HCC-2998 colon 72.4% | KM12 colon 41.4%
active: MDA-MB-435 melanoma -7.23%

CC(=O)[C@@H]1CC[C@]2(CO)CC[C@]3(C)[C@H](CC[C@@H]4[C@@]5(C)CCCNC(C)(C)[C@@H]5CC[C@]43C)[C@@H]12
inactive: T-47D breast 103% | BT-549 breast 101% | MDA-MB-435 melanoma 96.8% | SW-620 colon 103% | MCF7 breast 87.1% | HCT-116 colon 94.3% | HCC-2998 colon 101% | KM12 colon 101%

Cc1ccc(NS(=O)(=O)c2ccc(-c3cnc(C4CC4)o3)cc2)cc1C(F)(F)F
active: MDA-MB-435 melanoma -4.02%
inactive: T-47D breast 55.1% | BT-549 breast 63.8% | SW-620 colon 37.2% | MCF7 breast 26.6% | HCT-116 colon 41.1% | HCC-2998 colon 84.1% | KM12 colon 38.6%

C=C1C(=O)O[C@H]2[C@H]1CC/C(CNC(=O)CCc1ccc(OC)cc1)=C\CC[C@@]1(C)O[C@@H]21
inactive: T-47D breast 40.8% | BT-549 breast 43.1% | MDA-MB-435 melanoma 14.3% | SW-620 colon 19% | MCF7 breast 33.5% | HCT-116 colon 19.8% | HCC-2998 colon 97.5% | KM12 colon 97.4%

CNC(=O)c1cc(Cn2nc(C)c(NC(=O)Nc3ccc(Cl)c(C(F)(F)F)c3)c2C)ccn1
inactive: T-47D breast 85% | BT-549 breast 98.6% | MDA-MB-435 melanoma 100% | SW-620 colon 111% | MCF7 breast 93.8% | HCT-116 colon 86.7% | HCC-2998 colon 105% | KM12 colon 106%

CCOC(=O)Oc1c(OC)cc(C(=O)c2ccc(OC)c(OC(=O)CCl)c2OC)cc1OC
inactive: T-47D breast 36.2% | BT-549 breast 42.4% | SW-620 colon 21.9% | MCF7 breast 16.6% | HCT-116 colon 11.4% | HCC-2998 colon 43.3% | KM12 colon 21.9%
active: MDA-MB-435 melanoma -35.9%

O=C(CCN1CCCC1)Nc1ccc2c(NCCCCc3ccccc3)c3ccccc3nc2c1
inactive: BT-549 breast 56.9%
active: T-47D breast -27.2% | MDA-MB-435 melanoma -91.2% | SW-620 colon -60.5% | MCF7 breast -75.9% | HCT-116 colon -70.8% | HCC-2998 colon -90.9% | KM12 colon -79.1%

CC(=O)O[C@@H]1C2CCC3C(CC[C@@]4(C)C3CC[C@@H]4C(C)N(C)C)[C@@]2(C)CC[C@@H]1NC(=O)C=C(C)C (stereo partly specified)
active: T-47D breast -28% | MDA-MB-435 melanoma -47.4% | SW-620 colon -64.5% | MCF7 breast -16.9% | HCT-116 colon -55% | HCC-2998 colon -23.5% | KM12 colon 9.21%
inactive: BT-549 breast 26.4%

COc1ccc2nc(-c3ccc(-c4noc(-c5cc(OC)c(OC)c(OC)c5)n4)cc3)[nH]c2c1
inactive: T-47D breast 83.8% | BT-549 breast 26.8% | MDA-MB-435 melanoma 39.1% | SW-620 colon 63.8% | MCF7 breast 41.3% | HCT-116 colon 33% | HCC-2998 colon 111% | KM12 colon 55.4%

Nc1c(C(=O)Nc2cccc3cnccc23)sc2nc3c(cc12)C(=O)CCC3
active: MDA-MB-435 melanoma 7.12%
inactive: T-47D breast 105% | BT-549 breast 83.4% | SW-620 colon 79.4% | MCF7 breast 53.8% | HCT-116 colon 86% | HCC-2998 colon 97.4% | KM12 colon 71.5%

Cc1nnc2c(Cc3ccccc3)nc3ccccc3n12
inactive: T-47D breast 92.4% | BT-549 breast 91.8% | MDA-MB-435 melanoma 93.2% | SW-620 colon 97.3% | MCF7 breast 97.9% | HCT-116 colon 93.1% | HCC-2998 colon 97.8% | KM12 colon 97.5%

C=C(CBr)[C@@H]1CC[C@]2(COC(C)=O)CC[C@]3(C)[C@H](CC[C@@H]4[C@@]5(C)CCCNC(C)(C)[C@@H]5CC[C@]43C)[C@@H]12
inactive: T-47D breast 25.9% | BT-549 breast 36.2% | MDA-MB-435 melanoma 54.5% | SW-620 colon 31.5% | MCF7 breast 21.5% | HCT-116 colon 15.3% | HCC-2998 colon 50.8% | KM12 colon 41.9%

O=C(Nc1cccc(C2=NCCN2)c1)c1ccc(-c2ccc(C(=O)Nc3cccc(C4=NCCN4)c3)cc2)cc1
inactive: T-47D breast 58.5% | BT-549 breast 93.4% | MDA-MB-435 melanoma 57.4% | SW-620 colon 69.2% | MCF7 breast 18.5% | HCT-116 colon 72.7% | HCC-2998 colon 81.1% | KM12 colon 60.4%

NC(=NCc1ccccc1)C(N=Nc1ccccc1)C(=O)NCc1ccccc1 (stereo unspecified)
inactive: T-47D breast 84.6% | BT-549 breast 114% | MDA-MB-435 melanoma 81.4% | SW-620 colon 61.5% | MCF7 breast 69.4% | HCT-116 colon 15.8% | HCC-2998 colon 74.7% | KM12 colon 34.6%

C=C(C)[C@@H]1CC[C@]2(C(=O)N3CCN(C)CC3)CC[C@]3(C)[C@H](CC[C@@H]4[C@@]5(C)C/C(=C/c6cccnc6)C(=O)C(C)(C)[C@@H]5CC[C@]43C)[C@@H]12
inactive: T-47D breast 54.2% | BT-549 breast 83.2% | MDA-MB-435 melanoma 69.4% | SW-620 colon 48.1% | MCF7 breast 27.2% | HCT-116 colon 25.3% | HCC-2998 colon 77.5% | KM12 colon 54.7%

C[C@H](c1nc2ccc(N)cc2[nH]1)[C@H]1CC[C@H]2[C@@H]3CCC4=CC(=O)CC[C@]4(C)[C@H]3CC[C@]12C
inactive: T-47D breast 77.8% | BT-549 breast 70% | MDA-MB-435 melanoma 95.7% | SW-620 colon 102% | MCF7 breast 67.9% | HCT-116 colon 74.6% | HCC-2998 colon 93.5% | KM12 colon 91.8%

O=C1c2cccc3c(-c4ccc5c(c4)ncn5C4CCCCC4)ccc(c23)C(=O)N1CCO
inactive: T-47D breast 68% | BT-549 breast 95.2% | MDA-MB-435 melanoma 109% | SW-620 colon 104% | MCF7 breast 97.8% | HCT-116 colon 80% | HCC-2998 colon 93.2% | KM12 colon 86.7%

Cc1ccc(/C=C(/C#N)n2nnc3cccc(F)c32)cc1
inactive: T-47D breast 21.9% | BT-549 breast 27.1% | MCF7 breast 13.5%
active: MDA-MB-435 melanoma -89.5% | SW-620 colon 1.87% | HCT-116 colon 2.07% | HCC-2998 colon -32.1% | KM12 colon -17.6%

Cc1cc2nc3c4cc(C=O)ccc4n(CCN(C)C)c3nc2cc1C
active: SW-620 colon 1.57% | MCF7 breast 2.77%
inactive: T-47D breast 22.3% | BT-549 breast 53.6% | MDA-MB-435 melanoma 25.6% | HCT-116 colon 10.2% | HCC-2998 colon 40.6% | KM12 colon 26.3%

Cc1ccc(NC(=O)c2cc(-c3nc4ccccc4s3)c(=O)n(NS(=O)(=O)c3ccc(Cl)cc3)c2N)cc1
inactive: T-47D breast 98.7% | BT-549 breast 115% | MDA-MB-435 melanoma 99.4% | SW-620 colon 111% | MCF7 breast 93.7% | HCT-116 colon 95.6% | HCC-2998 colon 118% | KM12 colon 98.8%

CCOC(=O)c1cc(C(=O)c2ccc(OC)cc2)n2ccc(/C=C/c3cc[n+](CC(=O)c4ccc(OC)cc4)cc3)cc12
active: SW-620 colon 5.72% | MCF7 breast -62.6% | HCT-116 colon 3.01%
inactive: T-47D breast 36.3% | BT-549 breast 86% | MDA-MB-435 melanoma 77% | HCC-2998 colon 36.7% | KM12 colon 91.9%

O=C1c2ccc3c4c(ccc(c24)C(=O)N1CCCNCc1ccccc1)C(=O)N(CCCNCc1ccccc1)C3=O
active: T-47D breast -29.9% | BT-549 breast -85.2% | MDA-MB-435 melanoma -54% | SW-620 colon -81.8% | MCF7 breast -83.8% | HCT-116 colon -44.9% | HCC-2998 colon -90.8% | KM12 colon -81.8%

O=C(/C=C(/C=C/c1csc2ccccc12)OB(F)F)/C=C/c1csc2ccccc12
active: BT-549 breast 4.74% | MDA-MB-435 melanoma -18.6% | SW-620 colon 5.19% | HCT-116 colon -57.7%
inactive: T-47D breast 38.4% | MCF7 breast 39.9% | HCC-2998 colon 92% | KM12 colon 37.7%

Cc1cccc(NC(=O)Nc2ccc(-c3ccc4c(c3)NC(=O)/C4=C\c3ccc[nH]3)cc2)c1
inactive: T-47D breast 39.1% | BT-549 breast 102% | MDA-MB-435 melanoma 78.8% | SW-620 colon 73% | MCF7 breast 15.3% | HCT-116 colon 72.7% | HCC-2998 colon 99% | KM12 colon 19.4%

C=C1C(=O)O[C@H]2[C@H]1CC/C(COC(=O)NCC(C)c1ccc(CC(C)C)cc1)=C\CC[C@@]1(C)O[C@@H]21 (stereo partly specified)
active: T-47D breast -50% | BT-549 breast -42.4% | MDA-MB-435 melanoma -88.7% | SW-620 colon -58.7% | HCT-116 colon -83% | KM12 colon -3.31%
inactive: MCF7 breast 13.7% | HCC-2998 colon 59.5%

O=C(c1nc2ccccc2[nH]1)C1C(c2ccc(Cl)cc2)C2CC3CCCC[C@H]3N2[C@@]12C(=O)Nc1cc(Cl)ccc12 (stereo partly specified)
inactive: T-47D breast 24.8% | BT-549 breast 80.8% | MDA-MB-435 melanoma 24.8% | SW-620 colon 33.2% | MCF7 breast 17.3% | HCT-116 colon 23.4% | HCC-2998 colon 52% | KM12 colon 45.8%
